ssDAF-12 act: activates DAF-12 receptor from parasite S. stercoralis | HEK293 ssDAF-12/GRIP1 lit1-tk-luc reporter, luminescence; % of 3 µM dafachronic acid response | activation, % at 6.8 µM | hit rate 1% among 370,000;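 active means activation above the mean over all tested compounds plus 3 SD, cut at about 0.9% in these data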
GAA850 FXN act: frataxin GAA850 promoter activation. HEK293 lucGAA850 FXN promoter luciferase reporter, 24 h; percent of 10 µM SAHA response. activation, % at 6 µM. hit rate 0.56% among 360,000. AID 540364;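 active means activation above the average of all compounds screened plus 3 SD, cutoff fixed separately per campaign, cut at about 7.5% in these data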
hgDAF12 agonist: activates the H. glycines DAF-12 receptor ligand-binding domain; AID 687014; HEK293 GAL4-hgDAF12 UAS-luciferase reporter, agonist luminescence; normalized to butyrate control; activation, % at 6.8 µM; hit rate 1.8% among 370,000;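 active means activation above a cutoff set at the mean of all screened compounds plus 3 SD, cut at about 10% in these data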
DAX1 inh-1: NR0B1 (DAX1) inhibition. hit rate 0.99% among 340,000. HEK293 Gal4-DAX1 luciferase reporter, luminescence. AID 504766. inhibition, % at 6.75 µM. P51843;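 active means inhibition above the mean over all tested compounds plus 3 SD, cut at about 4.2% in these data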;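 further: inhibition shows as a rise in luminescence from relieved DAX1 repression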
hcDAF-12 act: activators of H. contortus DAF-12 nuclear receptor | HEK293 hcDAF-12 lit1-tk-luc reporter, luminescence; 0% DMSO, 100% Δ7-dafachronic acid | activation, % at 6.8 µM | hit rate 1.4% among 370,000;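 active means activation above the mean of all tested compounds plus 3 SD, cut at about 5.5% in these data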
DAX1 inh-2: blocks DAX1 repression of SF-1 activated StAR promoter; inhibition, % at 6.8 µM; hit rate 1.1% among 370,000; HEK293T StAR-luciferase reporter, SF-1/DAX-1 repression relief;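 active means inhibition above the mean over all tested compounds plus 3 SD, cut at about 3.6% in these data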;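 further: higher inhibition means more luminescence from relief of DAX-1 repression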
DAX1 conf: NR0B1 (human) inhibition, confirmation; inhibition, % at 6.8 µM; HEK293T StAR-promoter luciferase reporter, SF-1/DAX-1 repression; hit rate 87% among 2,400; shares compounds with DAX1 inh-2; AID 652134;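 active means inhibition above the average of every tested compound plus 3 SD, cut at about 3.8% in these data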;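 further: active compounds raise luminescence by relieving repression of the StAR reporter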
SF1 AF2mut Luc: nonselective inhibitor or artifact in SF-1 mutant DAX1 counter-screen. shares compounds with DAX1 inh-2. HEK293 StAR-luciferase, SF-1 AF2 mutant, luminescence. inhibition, % at 6.8 µM. hit rate 78% among 2,400. AID 652136;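 active means inhibition above the mean of all tested compounds plus 3 SD, cut at about 3% in these data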
LXRb hcDAF ctr: counter-screen for hcDAF-12 agonists: agonists of human LXR-beta | activation, % at 6.8 µM | shares compounds with hcDAF-12 act | 3,400 tested, under 10 active | AID 743027 | HEK293 Gal4-LXR tk-luc reporter, luminescence, 24 h; normalized: DMSO 0%, positive control 100%;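 active means mean percent activation of the reporter above a cutoff set as the average over tested compounds plus their standard deviation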
Target sequence (P55055 whole entry, looked up, the tested form may be a part): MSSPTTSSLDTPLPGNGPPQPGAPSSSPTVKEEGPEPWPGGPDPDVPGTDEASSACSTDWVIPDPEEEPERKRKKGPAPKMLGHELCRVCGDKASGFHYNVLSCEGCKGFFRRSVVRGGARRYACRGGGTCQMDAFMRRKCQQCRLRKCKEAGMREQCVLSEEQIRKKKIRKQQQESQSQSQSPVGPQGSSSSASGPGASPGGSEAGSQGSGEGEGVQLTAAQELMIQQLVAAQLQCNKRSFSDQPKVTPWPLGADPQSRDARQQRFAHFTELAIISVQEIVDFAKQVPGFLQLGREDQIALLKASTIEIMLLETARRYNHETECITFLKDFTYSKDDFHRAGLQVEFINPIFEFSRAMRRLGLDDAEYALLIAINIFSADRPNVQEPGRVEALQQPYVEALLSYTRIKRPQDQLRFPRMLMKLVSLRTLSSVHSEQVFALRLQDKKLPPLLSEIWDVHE
hcDAF12 ag: confirmation of H. contortus DAF-12 agonists | shares compounds with hcDAF-12 act | hit rate 61% among 3,400 | HEK293 hcDAF-12 lit1-tk-luc reporter, luminescence; % of Δ7-dafachronic acid response | activation, % at 6.8 µM;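 active means mean activation across triplicate tests above the threshold derived from the earlier primary screen, cut at about 5.5% in these data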
hgDAF12 ag: hgDAF-12 agonism, confirmation assay; shares compounds with hgDAF12 agonist; HEK293 GAL4-hgDAF12 luciferase reporter, agonist mode; percent of butyrate response; activation, % at 6.8 µM; hit rate 80% among 3,300; AID 743050;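 active means mean activation over triplicate wells above the hit cutoff derived from the earlier primary screen, cut at about 11% in these data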
LXR ag 2: activates human LXR-beta, counter-screen for DAF-12 agonists; shares compounds with hgDAF12 agonist; HEK293 Gal4-LXR luciferase reporter, 24 h; activation, % at 6.8 µM; 3,300 tested, under 10 active; AID 743051;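 active means mean activation of the triplicate above a set limit carried over from the primary screen, none filed active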
Large screens that a line does not name were inactive (follow-up assays come after a bar, where shown). In the library only some 4.5% were active in any assay of this set; here they are far more common.

O=C(c1ccc(S(=O)(=O)Nc2ccccc2F)cc1)N1CCCC1	none
COc1cc(SC)ccc1C(=O)Nc1nccs1	ssDAF-12 act 1.3, hgDAF12 agonist 17, hcDAF-12 act 12, DAX1 inh-2 4.7 | DAX1 conf 15 | SF1 AF2mut Luc 5.6 | LXRb hcDAF ctr inactive | hcDAF12 ag 14 | hgDAF12 ag 17 | LXR ag 2 inactive
CCOC(=O)c1c(N)sc(C(=O)Nc2ccccc2F)c1C	hgDAF12 agonist 19, DAX1 inh-1 4.4, hcDAF-12 act 6.7, DAX1 inh-2 9.3 | DAX1 conf 14 | SF1 AF2mut Luc 7.1 | LXRb hcDAF ctr inactive | hcDAF12 ag 8.5 | hgDAF12 ag 19 | LXR ag 2 inactive
O=C(CSc1ccc2nc(-c3ccccc3)cn2n1)NCC1CCCO1 (stereo not given)	none
Cc1ccc(NC(=O)OCCN2CCN(S(=O)(=O)c3ccc(C)cc3)CCC2=O)cc1	none
CC(=O)Nc1ccc2oc(-c3ccccc3)nc2c1	hgDAF12 agonist 15, DAX1 inh-2 5.6 | DAX1 conf 12 | SF1 AF2mut Luc 8.8 | hgDAF12 ag 15 | LXR ag 2 inactive
Cc1cc(C(=O)CN2C(=O)c3ccccc3C2=O)c(C)n1Cc1cccs1	none
O=C(Nc1nc2ccccc2[nH]1)NC1CCCCC1	hgDAF12 agonist 15.8, hcDAF-12 act 5.8, DAX1 inh-2 16.4 | DAX1 conf 17.6 | SF1 AF2mut Luc 9.7 | hgDAF12 ag 21.1 | LXR ag 2 inactive
CC(C)Oc1ccc(S(=O)(=O)N2CCOCC2)cc1NC(=O)c1cc([N+](=O)[O-])ccc1N1CCOCC1	none
Fc1ccc(Nc2ccc3ccccc3n2)c(F)c1	ssDAF-12 act 1.0, hgDAF12 agonist 15, hcDAF-12 act 9.8, DAX1 inh-2 9.7 | DAX1 conf 14 | SF1 AF2mut Luc 9.4 | LXRb hcDAF ctr inactive | hcDAF12 ag 9.4 | hgDAF12 ag 20 | LXR ag 2 inactive
Cc1cc(C(=O)N/N=C/c2cccn2C)no1	none
Cc1cc(Oc2cccnc2)ccc1NC(=O)Cc1cn(C)c2ccccc12	none (no result: GAA850 FXN act, DAX1 inh-1)
Cc1ccc2nc(C)/c(=N\O)c(C)nc2c1	hgDAF12 agonist 15, hcDAF-12 act 10.0, DAX1 inh-2 5.3 | DAX1 conf 5.3 | SF1 AF2mut Luc 3.2 | LXRb hcDAF ctr inactive | hcDAF12 ag inactive | hgDAF12 ag inactive | LXR ag 2 inactive
Cc1ccn2cc(-c3cc4ccccc4oc3=O)nc2c1	ssDAF-12 act 1.7, hgDAF12 agonist 24, hcDAF-12 act 11, DAX1 inh-2 12 | DAX1 conf 12 | SF1 AF2mut Luc 4.7 | LXRb hcDAF ctr inactive | hcDAF12 ag 6.9 | hgDAF12 ag 12 | LXR ag 2 inactive
O=C(Nc1ccc(N2CCCC2)cc1)c1cccc(F)c1	hgDAF12 agonist 11, hcDAF-12 act 8.8, DAX1 inh-2 4.6 | DAX1 conf 10 | SF1 AF2mut Luc inactive | LXRb hcDAF ctr inactive | hcDAF12 ag 5.7
Clc1ccc(CSc2nnc(-c3cccs3)o2)cc1Cl	none (no result: GAA850 FXN act, DAX1 inh-1)
Cc1ccc(NC(=O)CCS(=O)(=O)c2ccc3nc(C)sc3c2)cc1	none
